Bioassay records: PubChem BioAssay, National Center for Advancing Translational Sciences (NCATS)
Caspase-7 inhib: blocks human caspase-7 allosterically or competitively; hit rate 0.02% among 75,000; recombinant caspase-7, Ac-DEVD-AFC fluorescence rate; Potency, µM (doses to about 57.5 µM), without a hit: top-dose activity change, negative = inhibition, actives largely listed as inhibitors; active = well fitted inhibition curve with a large enough effect in the main read-out, with a control signal flat, not every such curve was filed as active; inconclusive = small, poorly fitted or top-dose-only effect, or a change in a side signal; also: % of control where 0% means no effect
Bst PK mod: modulators of Bacillus stearothermophilus pyruvate kinase. purified pyruvate kinase, luminescence ATP production; ribose 5-phosphate activator present at AC10. Potency, µM. hit rate 1.2% among 51,000; in the data active = potency below about 11 µM; inconclusive = mostly about 12 µM to 25 µM;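 the screen sought inhibitors and activators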;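 also: scaled between full activation by ribose 5 phosphate and full inhibition by luteolin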
Luciferase inh: blocks Photinus pyralis firefly luciferase activity | P08659 | purified firefly luciferase, luminescence, 8 min | hit rate 2.2% among 72,000 | AID 411 | Potency, µM (titrated, usually from 57.1 µM), without a hit: at the top dose activity change, negative = inhibition, actives largely listed as inhibitors; also: % is scaled to controls: 0 for no effect and ±100 for the full control effect; nearly all actives have a fitted effect of over 40% in size
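Firefly luciferase (PKLight detection mix) with 10 uM ATP in pH 7.2 imidazole buffer (KCl, MgCl2, Tween 20, BSA). Compounds tested across a concentration series (qHTS). Luminescence read after 8 min at ambient temperature.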
GBA activity: human lysosomal glucosylceramidase modulation. hit rate 1.1% among 48,000. AID 360. purified enzyme, resorufin glucoside fluorescence (screen aimed at inhibitors), 20 min. Potency, µM. P04062; in the data active = potency below about 15 µM; inconclusive = mostly about 16 µM to 33 µM;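 also: the screen sought inhibitors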
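Compounds titrated against 0.2 nM normal enzyme, 30 uM resorufin beta-D-glucopyranoside substrate, citrate/phosphate buffer with taurocholate and tween-20, pH 5.9. Reaction ran 20 min at room temperature; fluorescence (Ex 548/Em 600) gave AC50.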
Casp1 inh: caspase-1 (human) inhibition, allosteric or competitive | P29466 | Caspase-1 enzyme, Ac-WEHD-AFC fluorogenic rate | Potency, µM (titrated, usually from 57.5 µM), inactives show at the highest dose activity change, negative = inhibition, most hits filed as inhibitors | hit rate 0.03% among 75,000 | AID 900;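 also: plate controls were vehicle for no effect and no substrate for full effect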
Target sequence (P29466 120-297 limits assumed): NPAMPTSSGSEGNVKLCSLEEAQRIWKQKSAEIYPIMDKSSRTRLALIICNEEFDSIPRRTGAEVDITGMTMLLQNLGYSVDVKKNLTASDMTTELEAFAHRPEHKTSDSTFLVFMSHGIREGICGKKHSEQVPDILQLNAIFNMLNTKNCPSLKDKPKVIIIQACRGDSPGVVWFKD
Target sequence (P29466 317-404 limits assumed): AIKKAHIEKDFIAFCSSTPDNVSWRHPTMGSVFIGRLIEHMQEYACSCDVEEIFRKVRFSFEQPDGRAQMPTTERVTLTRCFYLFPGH
Starred values were filed as active, the others as inactive; i = inactive; ? = inconclusive; · = no result given; ! = a repeat was not active; [ ] = dose if it differs, or a comment. Only some compounds are listed: those with a hit (about 3.1% of all), similar ones and a draw of the others. Unless noted, calls follow the shape of the dose curve; as a rule, active = well fitted inhibition curve with a large enough effect; inconclusive = small, poorly fitted or top-dose-only effect; inactive = flat fitted curve, though single readings scatter. Potency is read from the fitted curve at half-maximal effect.

SMILES	Caspase-7 inhib	Bst PK mod	Luciferase inh	GBA activity	Casp1 inh
CC(C)n1c(CNC(=O)c2ccccc2)nc2ccccc21	0%	>57	1%	8.4*	3%
CC(=O)OC(C(=O)c1ccccc1)c1ccccc1 (centres undefined)	-1%	·	·	·	1%
NCCSCCc1ccccc1	1%[11.5 µM]	·	2%[11.4 µM]	·	-3%[11.5 µM]
O=C(CSc1nnnn1-c1ccc(Cl)cc1)NC(=O)Nc1ccc2c(c1)OCCO2	-7%	>57	2.5µM*	>77	-1%
NC(=O)C[C@H](N)C(N)=O	1%[11.5 µM]	·	2%[11.4 µM]	·	3%[11.5 µM]
COc1ccc(Nc2nc(N)nc(CN3CCC(Cc4ccccc4)CC3)n2)cc1	-1%	·	1%	·	-1%
O=C(Nc1ccc2c(c1)CCC2)c1cnccn1	-1%	·	25µM*	>77	-2%
CCCC12CN(C(=O)c3ccc(OC)cc3)CC(C)(CN(C(=O)c3ccc(OC)cc3)C1)C2=O	2%	>57	-1%	>77	0%
CC1CCC(C(=O)O)([C@H](Br)C(=O)O)CC1 (some centres undefined)	2%[11.5 µM]	·	0%[11.4 µM]	·	-2%[11.5 µM]
N#Cc1nc(-c2ccc(OCc3ccc(Cl)cc3)cc2)oc1N1CCC(C(N)=O)CC1	-2%	0.078*	0%	>77	-2%
O=C(CCCn1c(=S)[nH]c2cc3c(cc2c1=O)OCO3)N1CCN(c2ccccc2F)CC1	2%	>57	2%	·	1%
COc1ccc2nc(NC(=O)c3cnccn3)sc2c1	-8%	i	13µM*	>77	0%
COc1ccc(-c2nnc(SC(C)C(=O)Nc3ccc4c(c3)OCCO4)o2)cc1 (centres undefined)	0%	·	20µM*	>77	-2%
CCOC(=O)C1=C(C)NC(SCC(=O)Nc2cc(C)on2)=C(C#N)C1c1cccs1 (centres undefined)	-4%	>57	-1%	1.9*	-3%
CCOC(=O)C1CCN(c2c(NCc3ccc(C(=O)O)cc3)c(=O)c2=O)CC1	0%	·	-1%	·	1%
O=C(COC(=O)c1ccc2c(c1)OCO2)NCc1ccc(Cl)cc1	0%	>57	2%	>77	-2%
O=C(COC(=O)CSc1nnc(-c2ccc(Cl)cc2)o1)NCc1ccc2c(c1)OCO2	2%	>57	-1%	11*	-3%
CCOc1cccc(-c2nc3cc(C)ccc3o2)c1	0%	·	7.9µM*	·	-1%
CCCCCCn1cnc2c(c1=O)c1nc3ccccc3nc1n2Cc1cccs1	-1%	>57	1%	>77	-1%
O=C(Nc1ccc(NC(=O)C2CCCCC2)cn1)c1ccco1	2%	i	5µM*	9.8*	-2%
O=C(O)[C@@H]1CCCN[C@H]1C(=O)O	1%	·	-7%	·	3%
O=C(Nc1cccc(NC(=O)c2cccs2)c1)c1ccco1	0%	>57	-7%	>77	-1%
COc1ccc(C2=NOC(C(=O)N3CCCc4ccccc43)C2)cc1 (centres undefined)	-1%	·	16µM*	>77	0%
CCOC(=O)c1ccc(-n2c(=S)sc3c(=O)[nH]c(C)nc32)cc1	0%	>57	-3%	6.8*	0%
CCN(CC)CC[n+]1ccc2c(C)c3[nH]c4ccccc4c3c(C)c2c1	-9%[11.5 µM]	·	5%[11.4 µM]	·	-5%[11.5 µM]
SMILES	Caspase-7 inhib	Bst PK mod	Luciferase inh	GBA activity	Casp1 inh
Oc1ccc(-c2nc(-c3ccc(F)cc3)c(-c3ccncc3)[nH]2)cc1	2%	·	1.3µM*!	·	2%
C=CC(=O)OCC(CO)(COC(=O)C=C)COC(=O)C=C	-1%	·	·	·	-5%
O=C(Nc1nccs1)c1ccc(COc2ccc(F)cc2)o1	1%	>57	-7%	>77	0%
Nc1nc(CN2CCN(c3cccc(Cl)c3)CC2)nc(N2CCCc3ccccc32)n1	-10%	>57	-1%	14*	-3%
Cc1ccccc1-c1nnc(-c2ccc(Br)cc2)o1	1%	4.4*	-1%	>77	-2%
O=C(O)CSCc1cccc2ccccc12	-1%[11.5 µM]	·	-1%[11.4 µM]	·	-2%[11.5 µM]
CCOC(=O)c1ccc2nc(NC(=O)c3cccs3)sc2c1	1%	i	7.9µM*	>77	-2%
CO[Si](CCCNCCC[Si](OC)(OC)OC)(OC)OC	0%	·	·	·	-1%
COc1ccccc1Nc1nc2ccccc2[nH]1	0%	·	13µM*	>77	-1%
CCN1CCN(c2cc(C)c3cc(NC(=O)Cc4ccc(OC)c(OC)c4)ccc3n2)CC1	-7%	·	-2%	·	-5%
Cc1ccc(S(=O)(=O)NCc2ccco2)cc1C	0%	·	0%	·	0%
CCOc1ccc(-c2cc(CCCC(=O)Nc3cccc(OC)c3)no2)cc1	-2%	·	-29%	·	-6%
CC(O)c1nc2ccccc2n1Cc1nnc(-c2ccc(Cl)cc2)o1 (centres undefined)	-6%	2.5*	-9%	>77	0%
O=C(O)[C@@H]1[C@@H](C(=O)NCc2ccccn2)[C@@H]2C=C[C@@H]1O2	-1%[11.5 µM]	·	4%[11.4 µM]	·	4%[11.5 µM]
O=C(COC(=O)c1cccc(NC(=O)c2ccco2)c1)c1ccc(Br)cc1	0%	·	2.5µM*	·	-2%
